# Data reported in PubChem BioAssay.
# “And” between values parts separate entries of the source, which are not always exact repeats. Equal values may be shown once. Values without a mark were called inactive. No rule for the calls is given here.
# Molecular target: Pantothenate synthetase (Mycobacterium tuberculosis (strain ATCC 25618 / H37Rv)) (UniProt P9WIL5)
# Experiment: Recombinant Mtb pantothenate synthetase (PanC) inhibitors, coupled enzyme, confirmatory (AID 375);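 also: 0% = full reaction with vehicle and 100% = no enzyme background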
# Conditions: coupled enzyme assay; at 10 µM, stronger effect = higher value
# Chain of Pantothenate synthetase (Mycobacterium tuberculosis (strain ATCC 25618 / H37Rv)) (P9WIL5 whole entry, looked up): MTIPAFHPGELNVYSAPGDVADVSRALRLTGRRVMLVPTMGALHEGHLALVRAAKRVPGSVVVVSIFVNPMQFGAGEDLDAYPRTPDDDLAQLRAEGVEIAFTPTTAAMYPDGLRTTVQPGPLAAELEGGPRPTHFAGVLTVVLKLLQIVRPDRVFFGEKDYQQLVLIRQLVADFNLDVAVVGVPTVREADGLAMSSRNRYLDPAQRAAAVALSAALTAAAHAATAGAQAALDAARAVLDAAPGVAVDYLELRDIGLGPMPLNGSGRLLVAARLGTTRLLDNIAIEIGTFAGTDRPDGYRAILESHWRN
row,Compound,inhibition
1,Cc1noc(C)c1CSc1ccccc1C(=O)N1CCN(c2ccccc2)CC1,0%
2,CC(=O)Nc1ccc(S(=O)(=O)NCc2csc(-c3cccnc3)n2)cc1,0%
3,O=C(NCc1ccco1)c1cc2sccc2n1Cc1ccccc1,0%
4,COc1cccc(Nc2c(F)c(F)c(F)c(F)c2C(=O)O)c1,7%
5,O=C(CN1C(=O)CC(c2ccccc2)=Nc2ccccc21)NCc1ccco1,0%
6,CN(C)C(=O)CN(c1ccc(F)c(Cl)c1)S(C)(=O)=O,5%
7,CCOC(=O)C1=C(N)c2ccccc2CC1C(C)C (stereo not drawn),0%
8,Cn1nnnc1SCc1cn2cccnc2n1,0%
9,O=C(NC1CCCC1)c1c[nH]c2ccc(F)cc2c1=O,0%
10,COc1ccccc1NC(=O)CSC1CC(=O)N(c2ccc3c(c2)OCO3)C1=O (stereo not drawn),0%
11,COCCN1C=C(C(=O)OC)C(c2cc3c(cc2Br)OCO3)C(C(=O)OC)=C1,0%
12,CC(=O)c1ccc(Oc2cc(C)nc(-n3nc(C)cc3C)n2)cc1,4%
13,COc1ccc(CCNC(=O)c2cc(-c3cc(C)c(C)cc3O)n[nH]2)cc1OC,0%
14,CCN(CC)CC(=O)Nc1c(C)cccc1C,7% and 0%
15,CCn1c(C)c(CCC(=O)O)c(=O)n2nc(-c3ccccc3OC)cc12,0%
16,Cc1ccccc1CNS(=O)(=O)c1ccc2c(c1)OCCO2,0%
17,CC(C)CC(=O)N1CCN(S(=O)(=O)c2ccc(F)cc2)CC1,0%
18,Cn1c(=O)c2c(nc(NCc3ccc4c(c3)OCO4)n2Cc2ccccc2F)n(C)c1=O,3%
19,COCCCN1C(=O)C(=O)/C(=C(/O)c2ccc(OCC(C)C)cc2C)C1c1cccnc1 (stereo not drawn),0%
20,Cc1cc(C)n(C2=NS(=O)(=O)c3ccccc32)n1,1%
21,Cn1c(=O)c2[nH]cnc2n(C)c1=O,1%
22,c1ccc(OCCCn2nnc(-c3cccnc3)n2)cc1,3%
23,CS(=O)(=O)N1CCN(C(=O)c2ccc(-c3ccccc3)cc2)CC1,9%
